# Test results reported in ChEMBL document CHEMBL3988442, “University of Dundee, Small-Polar-MMV Screening Library” (2021).
# Among all 69,000 compounds or so, about 420 (0.61%) showed an effect of 50% or more. This excerpt belongs to a sample that is enriched for strong results.
# Molecular target: T1, Histidine--tRNA ligase (Leishmania infantum) (UniProt A4I591)
# T1 sequence (whole entry): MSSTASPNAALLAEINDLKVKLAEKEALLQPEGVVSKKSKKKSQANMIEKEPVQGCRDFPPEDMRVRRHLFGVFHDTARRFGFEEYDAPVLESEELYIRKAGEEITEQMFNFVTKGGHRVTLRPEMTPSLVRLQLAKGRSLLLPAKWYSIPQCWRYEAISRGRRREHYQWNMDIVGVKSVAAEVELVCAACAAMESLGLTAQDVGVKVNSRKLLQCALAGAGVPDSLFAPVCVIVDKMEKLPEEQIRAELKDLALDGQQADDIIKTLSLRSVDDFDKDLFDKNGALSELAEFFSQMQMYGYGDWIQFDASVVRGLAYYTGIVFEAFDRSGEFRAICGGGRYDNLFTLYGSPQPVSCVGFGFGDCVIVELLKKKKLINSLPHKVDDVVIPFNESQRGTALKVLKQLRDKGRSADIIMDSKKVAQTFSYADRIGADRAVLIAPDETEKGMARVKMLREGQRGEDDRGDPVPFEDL
# Experiment: Leishmania infantum Histidine tRNA synthetase (LdHisRS)
# Format: functional
# Parameters: scale not given: in the data most compounds retested in dose-response had high values
# Settings: 30 µM
row,SMILES,Percent Effect [%]
1,CC(C)C1CCCN1C(=O)Nc1ccc(=O)n(C)c1 (configuration not stated),119
2,O=C(c1cncc(N2CCC3(CCCNC3)C2)n1)N1CCCC1 (configuration not stated),56.7
3,Cc1nn(C)c(C)c1C1CCCN1Cc1nc(C)c2ccccc2n1 (configuration not stated),46
4,O=C(c1cscn1)N1C[C@H]2CCCC(OCc3cccnc3)[C@H]2C1 (some centres not stated),17
5,CC(O)CNC(=O)NCc1ccc(N2CCNC(=O)C2)cc1 (configuration not stated),49.3
6,CC(C)NC(=O)[C@]12COC[C@H]1CN(Cc1cnn(C)c1)C2,12.5
7,Cc1ccc(C(=O)N2CCO[C@H]3[C@H](OCc4ccccn4)CC[C@@H]32)o1,19.3
8,Cc1cncc(C(=O)N2C[C@@H]3CN(S(C)(=O)=O)CCO[C@@H]3C2)c1,15.1
9,O=C(Nc1cccc2ccccc12)N1CCC(N2CCSCC2)CC1,18.3
10,Cn1cc(N2C(=O)CC[C@@H]3[C@H]2CCN3Cc2nccs2)cn1,9.72
11,CS(=O)(=O)N1CC[C@H]2C[C@@H](C(=O)N3CCOCC3)O[C@@H]2C1,-3.77
12,O=C1CC2(CCN(Cc3ccc4cccc(O)c4n3)CC2)CN1,63.2
13,CC(C(=O)Nc1nccs1)N1CCc2nn(C)c(=O)cc2C1 (configuration not stated),23.2
14,CSCCCN1C(=O)CC[C@H]2CN(Cc3ncc[nH]3)CC[C@H]21,1.33
15,CC(C)CCC(=O)Nc1ccc2oc(=O)n(CCN(C)C)c2c1,27.7
16,CC(C)CC(=O)N1CC[C@H]2N(C)CC[C@@]2(C(=O)Nc2cccnc2)CC1,11.7
17,Cn1nc2c(cc1=O)CN(CC(=O)Nc1nncs1)CC2,6.06
18,CC(C)c1nccn1-c1cccc(C2CCCN(C3CCCC3)C2)n1 (configuration not stated),22.9
19,COc1cccc(CNc2cc(C)nc(-c3ccncc3)n2)c1O,19.2
20,COc1cccc(N2CCN(Cc3ccc4occc4c3)CC2=O)c1,13.5
21,Cc1cccc(CN2C(=O)CC[C@@H]3[C@H]2CCN3Cc2cccnc2)n1,29.4
22,CN(C)CCO[C@H]1CN(C(=O)c2ccc3c(c2)OCO3)[C@@H]2COC[C@H]12,13.7
23,CN1CCO[C@@H]2CN(C(=O)NCc3cccc(F)c3)CC[C@@H]2C1,4.54
24,Fc1cnc(N2C[C@H]3CCC[C@@]3(COc3ccccn3)C2)nc1,0

row,SMILES,Percent Effect [%]
1,Cc1nccn1CCCn1cncc1-c1ccc2c(c1)CCCN2C,30.9
2,Fc1cccc(CN2CCC(c3cc4ncccc4cn3)CC2)c1F,29.6
3,CNC(=O)[C@@H]1CC[C@@H]2[C@@H](CCN2C(=O)N(C)C)O1,0
4,Cc1n[nH]c(C)c1CN1CC[C@@H]2[C@@H](CCC(=O)N2CCc2c[nH]cn2)C1,19.4
5,Brc1cccc(C2(CNCc3cc[nH]c3)CCOCC2)c1,40.9
6,O=C1O[C@@H]2CN(c3cnccn3)C[C@@H]2N1CCCc1ccc(F)cc1,11
7,Cn1cc(N2C(=O)C[C@@H]3[C@@H]2CCN3C(=O)c2ccco2)cn1,16
8,Cc1cc(C)cc(OCCC(=O)NC2CC(=O)N(C)C2)c1 (configuration not stated),74.7
9,Cc1nc(CN2C(=O)CC[C@@H]3[C@H]2CCN3C2CCOCC2)cs1,9.57
10,CN(C)CCN1CCCC12CCN(C(=O)c1cccn1C)CC2,5.88
11,CNC(=O)N1C[C@H]2C[C@H](C(=O)Nc3ccccc3)[C@@H](C1)O2,19.6
12,CNc1nc2c(s1)C(c1c(Cl)cccc1Cl)CC(=O)N2 (configuration not stated),74.3
13,O=C1N(Cc2cccnc2)C[C@H]2CN(S(=O)(=O)c3ccccc3)CCN12,13.5
14,Cn1nc2c(cc1=O)CN(Cc1nc(N)c3ccccc3n1)CC2,43.5
15,COCC(O)CNc1cncc(Br)c1 (configuration not stated),60.3
16,COc1cc(F)c(CN2CCN(CC(C)C)C(=O)C2C)cc1OC (configuration not stated),10.8
17,Cc1nccn1-c1ccc(NS(=O)(=O)c2cccnc2)cn1,33.7
18,Nc1cccnc1N1CCC(O)CC1,12.5
19,c1ccc(OC2COC3(CCN(Cc4ccccn4)CC3)C2)cc1 (configuration not stated),15
20,Cc1ncsc1CN1C[C@@H]2COC[C@]2(C(=O)NC2CC(F)(F)C2)C1,20
21,CC(C)n1nc2c(cc1=O)CN(c1ncnc3sccc13)CC2,38.7
22,Cc1ccc(N2CC[C@@H]3O[C@@H](COCc4cccnc4)CC[C@@H]32)nn1,13.2
23,CN1[C@H]2CC[C@@H]1CN(C(=O)c1nnc3n1CCCC3)CC2,8.89
24,Clc1ccc(C2(CNC3=NCCN3)CCCC2)cc1,35.7

row,SMILES,Percent Effect [%]
1,O=C1CC(c2ccccc2Br)c2sc(N3CCOCC3)nc2N1 (configuration not stated),87.5
2,CN1CCCCC1c1cncc(N2CCC(O)CC2)n1 (configuration not stated),14.5
3,COC(=O)c1ccc(OC)c(Cn2cc(Br)cn2)c1,1.12
4,Cn1ncc(-c2cc(-c3cccc(O)c3)nc(N)c2C#N)c1C1CC1,64.6
5,CCn1nc2c(cc1=O)CN(CC(=O)N(C)c1nccs1)CC2,5.56
6,COCCNC(=O)[C@H]1CN(c2nnc(C)s2)C[C@H]2OCC[C@@H]12,5.11
7,COc1ccsc1C(=O)Nc1cc(CN2CCOCC2)ccc1C,-11.1
8,CCOc1ccc(-c2c(C#N)c(N)nc3c2COCC3)cn1,21.7
9,CCn1nc2c(cc1=O)CN(Cc1nnc(C3CC3)o1)CC2,22.6
10,COc1cccn(CC(=O)N(C)CCOc2cc(C)cc(C)c2)c1=O,105
11,Cn1nc2c(cc1=O)CN(Cc1nc(C(C)(C)C)no1)CC2,82.4
12,COc1ccc(-n2cc(CCO)cn2)cc1C(N)=O,34.2
13,c1ccc(-n2cc(CNCC3CCCN3c3cccnn3)nn2)cc1 (configuration not stated),6.14
14,Cc1ccc(C(=O)N(C2CC2)C2CC(=O)NC2=O)cc1F (configuration not stated),8.47
15,O=C(NCC1CCCO1)c1nc2c(s1)CCCN2CC1CC1 (configuration not stated),29.2
16,COc1cccn(CC(=O)N2CCCC3(CCOCC3)C2)c1=O,98.9
17,Cc1nc(CN2C[C@@H]3CN(C(=O)C4(C#N)CC4)C[C@@H]3C2=O)cs1,26.5
18,c1csc(C2(NCc3csc(C4CC4)n3)CCCC2)n1,51.6
19,Cc1cc(=O)n(C)cc1NC(=O)CC1CCC1,75
20,COCCN(C)C(=O)c1nc2c(s1)CCCN2c1ncccn1,17.5
21,Cc1ccc(CN2CC[C@H]3C[C@@H](c4nc(C5CC5)cs4)O[C@@H]3C2)o1,19.8
22,Cc1ccn(C)c(=O)c1NC(=O)N(C)Cc1cccc(OC(C)C)c1,77.5
23,Cc1ccc(CN2C[C@@H]3C[C@H](C(=O)NCC4CC4)N(C)[C@@H]3C2)o1,10.1
24,COc1ccccc1N1CCC(CNCc2cccc(OC)c2OC)C1 (configuration not stated),59.5
